Compound activity (PubChem)
A selection: hits, their analogues and other compounds. The true share with any hit is near 0.44%.
RmlCD inh mix: RmlC/RmlD inhibition, mixture screen | RmlC/RmlD coupled enzyme inhibition, 384-well mixture HTS | 110,000 tested, 0.39% active | inhibition, % at 5.5 µM; in the data active means inhibition above about 30%, passing the limit was not always enough; inconclusive means no clear call, values can overlap the other calls
YopH inh: blocks Yersinia enterocolitica YopH tyrosine phosphatase. 140,000 tested, 0.16% active. fluorescence Ex485/Em525. inhibition, % (test concentration not listed); in the data active means inhibition above about 50%
RmlCD fluor art: RmlC/RmlD fluorescence artifact, counter-screen. shares compounds with RmlCD inh mix. calls only. 360 tested, 96% active. RmlC/RmlD assay fluorescence artifact counter-screen; call rule not given here;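 further: compound alone with no enzyme and no substrates present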
Numbers without * were called inactive; i = inactive; ? = inconclusive; · = no result shown; + = active, no number.

SMILES	RmlCD inh mix	YopH inh	RmlCD fluor art
CNC(=O)/C(=C\c1ccc2c(c1)OCO2)NC(=O)c1ccc(Br)cc1	·	0	·
CC1CN(C(=O)C2CC2)C(C)CN1C(=O)C1CC1 (stereo not drawn)	·	-27	·
COc1ccc(-c2nnc(SCc3cc(C)ccc3C)n2N)cc1	-10	-10	·
CCOC(=O)c1c(C)oc2c1c(C=NCC1CCCO1)c(O)c1ccccc12 (stereo not drawn)	·	44	·
CCCCN1C(=O)NC2NC(=O)NC21 (stereo not drawn)	-2	-103	·
Cc1onc(C(=O)N2C(C)CCCC2C)c1[N+](=O)[O-] (stereo not drawn)	·	11	·
CN(C(=O)c1cccnc1)c1nnc(-c2cnccn2)s1	4	-33	·
COC(=O)C1=CN(CCCN2CCCC2=O)C=C(C(=O)OC)C1c1ccccc1C(F)(F)F	68*	-14	+
CCCCCC(=O)N1CC2(CC(c3cccc(NC(=O)CC)c3)=NO2)C[C@H]1C(N)=O (stereo partly drawn)	3	·	·
COc1cc2[nH]c(=O)n(CCCC(=O)N3CC=C(c4ccccc4)CC3)c(=O)c2cc1OC	52*	-41	i
COc1ccc(C(=O)/C=C/c2ccc(O)cc2)cc1	-9	·	·
COc1ccc(C#Cc2c(-c3ccsc3)oc3ccc(-c4cc(OC)c(OC)c(OC)c4)cc23)cc1	60*	·	+
CCC(C)/C=C(C)/C=C/C1=CC2=C(Cl)C(=O)C(C)(OC(C)=O)C(=O)C2=CO1 (stereo not drawn)	33*	·	+
COc1ccccc1N1C(C)=CC(=C(C#N)c2nc3ccccc3s2)C=C1C	·	70*	·
O=c1oc2c(CN3CCOCC3)c(O)ccc2c2c1CCCC2	147*	-14	+
C=CC(=O)NCCCc1cc(C(C)(C)C)c(O)c(C(C)(C)C)c1	·	-23	·
Cc1c(Br)c([N+](=O)[O-])nn1CC(=O)Nc1c(C)n(C)n(-c2ccccc2)c1=O	·	-8	·
Cc1ccc(-c2nc3ccccc3n2C)o1	-7	-12	·
CC(C)(C)NC(=O)CSC(=Nc1ccc(F)cc1)NC#N	-17	-27	·
O=C(Oc1cc2oc(=O)c3c(c2cc1Cl)CCCC3)c1ccco1	141*	-17	+
COc1cccc(N2[C@@H](CC(=O)O)c3ccc(/C=C/C(=O)O)cc3S2(=O)=O)c1	-20	·	·
Cc1cc(N2CCC3(CC2)OCCO3)n2nc(C)c(-c3ccc(Cl)cc3)c2n1	·	-26	·
CCN1CCN(CCCNC(=O)c2cc3cc4ccc(OC)cc4nc3o2)CC1	·	-8	·
COc1ccc([N+](=O)[O-])cc1NC(=O)c1ccc(CN(c2ccccc2)S(C)(=O)=O)cc1	·	-23	·
CCN=C(NC#N)SCc1c(F)cccc1Cl	·	-49	·
SMILES	RmlCD inh mix	YopH inh	RmlCD fluor art
COc1cc2cc3c(N)c(C(=O)Nc4sc(C)c(C)c4C#N)sc3nc2cc1OC	-3	-2	·
O=C(CSc1cn(CCNC(=O)c2cccs2)c2ccccc12)NC1CCCC1	-8	-31	·
CCOC(=O)c1ccc(N/C(=N\S(=O)(=O)c2ccc(F)cc2F)c2ccccc2)cc1	·	-29	·
CCCCS(=O)(=O)NC1=NCN(C2CCN(Cc3ccccc3)CC2)CN1	·	24	·
COc1cc(/C=N/NC(=O)Nc2cccc3nsnc23)cc(OC)c1OC	·	-36	·
O=[N+]([O-])c1cc(C(F)(F)F)ccc1N1CCN(S(=O)(=O)c2ccc3c(c2)CCCC3)CC1	·	-11	·
CCOC(=O)c1sc2nc(C(C)C)c3c(c2c1N)CC(C)(C)OC3	19	-11	·
N#Cc1c(C(F)(F)F)cc(-c2ccccc2)nc1SCC(=O)Nc1sc2c(c1C#N)CCC2	-7	-29	·
CC1Oc2cc3oc4c(O)c(O)ccc4c(=O)c3c(O)c2C1(C)C (stereo not drawn)	7	·	·
CC1(c2nnc(-c3cccc(Cl)c3)o2)CC(c2ccccc2F)=NO1 (stereo not drawn)	-7	·	·
COc1ccccc1/C=C1\CCCC2=C1Nc1nnnn1C2c1ccccc1OC (stereo not drawn)	·	-7	·
O=C(OC1C[C@@H]2CC3C[C@H](C1)N2CC3=O)c1c[nH]c2ccccc12 (stereo partly drawn)	-15	·	·
COc1cccc(OC)c1C(=O)Nc1ccccc1N1CCCC1	13	-4	·
Cc1nc(CN2CCN(C(=O)c3ccc(C(C)(C)C)cc3)CC2)cs1	-12	-4	·
CCOC(=O)c1sc2nc(N3CCOCC3)c3c(c2c1N)CCCC3	-184	-2	·
CN(C1=C(N2CCCCC2)C(=O)c2ccccc2C1=O)c1ccccc1	-9	8	·
Cc1oc2ccccc2c1-c1cn2c(n1)SCC2	52*	55*	+
CCCCOc1ccc(C2OC34CCCCC3C(C#N)(C#N)C2(C#N)C(=N)O4)cc1 (stereo not drawn)	161*	-25	+
Cc1ccc(CNS(=O)(=O)/C=C/c2ccc3c(c2)OCO3)cc1	-4	-27	·
O=C(c1ccco1)N1CCN(C(=O)c2cc3c(s2)-c2ccccc2OC3)CC1	46*	-7	+
Cc1ccc(NC(=O)CCn2ccc([N+](=O)[O-])n2)nc1	·	-22	·
CC[C@@]1(O)C(=O)OCc2c1cc1n(c2=O)Cc2cc3c(CN(C)C)c(O)ccc3nc2-1	38*	·	+
O=C1CCC(=O)N1c1nc2nc(-c3ccccc3)cc(-c3ccccc3)n2n1	103*	-36	+
O=C(Oc1ccc2c3c(c(=O)oc2c1)CCCC3)c1cccs1	·	-14	·
CN(C(=O)c1cccnc1)c1nnc(-c2ccccn2)s1	42*	-33	+
SMILES	RmlCD inh mix	YopH inh	RmlCD fluor art
Cc1c(O)c(=O)ccn1C	9	-52	·
COC(=O)c1ccccc1NC(=O)Cn1nc2n(C)c3ccccc3n2c(=O)c1=O	·	-24	·
Cc1cc(C)c(C#N)c(SCC(=O)CC(=O)OC(C)C)n1	55*	-18	+
COC(=O)CC(=O)CSc1nc2c(cc1C#N)CCCCC2	138*	-16	+
CCOc1cc(/C=N/NC(=O)CCCC(=O)NC2CCCCC2)ccc1O	·	-25	·
CC1CCC2C(=O)N(c3ccc(S(=O)(=O)c4ccccc4)cc3)C(=O)C2C1 (stereo not drawn)	·	-26	·
CC(C)Oc1cc2oc(=O)c3c(c2cc1Cl)CCC3	-6	-89	·
CC[C@H](C)/C=C(C)/C=C/C1=CC2=C(Cl)C(=O)[C@@](C)(OC(C)=O)C(=O)C2=CO1	-13	·	·
O=C1c2ccccc2C(O)(c2ncc[nH]2)N1CCc1ccccc1 (stereo not drawn)	0	9	·
COc1ccc(-c2cc(C(=O)O)c3c(C)nn(-c4ccccn4)c3n2)cc1	28	-9	·
CC(=O)Nc1cc(OC(C)=O)c2nonc2c1OC(C)=O	-6	76*	·
COc1ccc(/C=N/NC(=O)Nc2cccc3nsnc23)c(OC)c1	39*	-22	+
CC(=O)Nc1nc2nc(-c3ccccc3)cc(-c3ccccc3)n2n1	18	-42	·
CCCCNC(=O)NC1CCCC1	·	-34	·
Cc1ccc2c(c1)c1ncnc(N3CCOCC3)c1n2C	·	-35	+
CCOC(=O)N1CCN(C(=O)CSCc2ccccc2Cl)CC1	·	-2	·
COCCN(CCOC)C(=O)c1cc2c(=O)n3ccccc3nc2s1	115*	-39	+
CCn1nc(-c2ccccc2)nc2c(=O)n(C)c(=O)nc1-2	2	102*	·
CCN(CC)S(=O)(=O)c1ccc(C2=NOC3(C2)N(C)c2ccccc2C3(C)C)cc1 (stereo not drawn)	·	-24	·
CN1C[C@H](CNC(=O)OCc2ccccc2)C[C@@H]2c3cccc4c3c(cn4C)C[C@H]21	2	-11	·
COc1ccc2cc(CN(Cc3cccnc3)Cc3nnnn3Cc3ccccc3)c(=O)[nH]c2c1	33*	-35	i
Cc1cccc(NC(=O)C2(c3cccs3)CCOCC2)n1	·	-19	·
